The panel holds about 79,000 compounds, 15% with a hit somewhere; the sample as a whole holds those more often. The source made the active and inactive calls. Rule as the data show it: active = growth inhibition above about 70%; inactive = the rest.
Columns and labels:
[1] = NCI Yeast Anticancer Drug Screen. Data for the rad50 strain (AID 155);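 also: 0% = growth of vehicle-only cultures of the same strain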; conditions: S. cerevisiae rad50 strain growth inhibition; at 50.0 µM; active compounds read high
Summary of the method: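 Inhibition values express reduced yeast growth in compound-treated cultures relative to vehicle-treated controls.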

[2] = NCI Yeast Anticancer Drug Screen. Data for the mec2-1 strain (AID 157); conditions: S. cerevisiae mec2-1 strain, at 50.0 µM, active compounds read high
Summary of the method: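 Readout is yeast growth inhibition, normalised to vehicle-treated controls, in the mec2-1 strain exposed to compound.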

[3] = NCI Yeast Anticancer Drug Screen. Data for the sgs1 mgt1 strain (AID 161);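 also: 0% = growth of cultures given vehicle only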; conditions: S. cerevisiae sgs1 mgt1 strain, at 50.0 µM, active compounds read high
Summary of the method: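 Compounds are added to genetically altered yeast, and growth is compared with cultures given vehicle alone to give percent inhibition.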

[4] = NCI Yeast Anticancer Drug Screen. Data for the cln2 rad14 strain (AID 165);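 also: 0% = growth equal to vehicle treated cultures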; conditions: S. cerevisiae cln2 rad14 strain, at 50.0 µM, active compounds read high
Summary of the method: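 Relative to vehicle controls, growth inhibition of compound-treated cln2 rad14 yeast was recorded.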

[5] = NCI Yeast Anticancer Drug Screen. Data for the bub3 strain (AID 167); conditions: S. cerevisiae bub3 mutant strain, at 50.0 µM, active compounds read high
Summary of the method: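 Steps: expose the mutant yeast strain to compound; grow alongside vehicle-treated cultures; measure growth; express inhibition against the vehicle cultures.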

[6] = NCI Yeast Anticancer Drug Screen. Data for the mlh1 rad18 strain (AID 175); conditions: S. cerevisiae mlh1 rad18 strain growth inhibition; at 50.0 µM; active compounds read high
Summary of the method: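 Test agents were incubated with a yeast strain of defined genotype (DNA damage repair defect). Inhibition of growth was derived by comparison with vehicle-exposed cultures.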

Measured: growth inhibition

CC(=O)OCC(=O)c1cc(C)n(C)c(=O)c1CN1C(=O)c2ccccc2C1=O
inactive: [1] -10.7% | [2] 9.05% | [3] 2.2% | [4] -36.3% | [5] 10.6% | [6] -12.7%

Cc1ccc(NC(=O)CC2C(=O)Nc3ccccc3S2=O)c(C)c1 (configuration not stated)
inactive: [1] -7.85% | [2] -24.9% | [3] 4.45% | [4] 20.4% | [5] 15.8% | [6] -5.55%

COc1cc2ccncc2cc1O
inactive: [1] -7.25% | [2] -18.4% | [3] -26.3% | [4] -4.25% | [5] 9.45% | [6] -16.1%

CCCCCC/C(C)=N/O
inactive: [1] -1.8% | [2] 3.75% | [3] 0.8% | [4] 4.85% | [5] 10.7% | [6] -6.2%

c1ccc2c(c1)ccc1c3c(oc12)CCCC3
inactive: [1] -10.5% | [2] -6.45% | [3] -15.7% | [4] -36.4% | [5] 0.25% | [6] -5.9%

N#Cc1c2c(c(N=P(c3ccccc3)(c3ccccc3)c3ccccc3)n3c1nc1ccccc13)CCCC2
inactive: [1] 44.6% | [2] 5.5% | [3] 14.9% | [4] 41.9% | [5] 30% | [6] 26.9%

CCCC(C)C(=O)OCCOCC (configuration not stated)
inactive: [1] 4.55% | [2] 2.8% | [3] -1.5% | [4] -32.4% | [5] 9.3% | [6] 49.9%

O=S(=O)(O)c1cccc2c(O)cccc12
inactive: [1] -7.9% | [2] -2.9% | [3] 5.65% | [4] 34.9% | [5] 5.35% | [6] -32%

COc1ccc(C2C3=C(CCCC3=O)N(c3ccccc3)C3=C2C(=O)CCC3)cc1
inactive: [1] -67% | [2] -18.4% | [3] 3.3% | [4] 19.9% | [5] 7.4% | [6] -27.5%

CCCCN(CCCC)CC(O)c1cc(-c2ccc(Cl)cc2)nc2cc(OC)c(OC)cc12 (configuration not stated)
active: [1] 99% | [2] 99.6% | [3] 99.7% | [4] 98.8%
inactive: [5] 51.8% | [6] 69.9%

CC1=NN(C(=O)CC(=O)Nc2ccccc2C)C(=O)C1N=Nc1ccc(S(=O)(=O)c2ccc(N=NC3C(=O)N(C(=O)CC(=O)Nc4ccccc4C)N=C3C)cc2)cc1 (configuration not stated)
inactive: [1] 41.6% | [2] 14.5% | [3] -2.25% | [4] 2.45% | [5] -8.75% | [6] 1.35%

COc1ccc2cc(OC)ccc2c1
inactive: [1] 4.95% | [2] -14.6% | [3] -1.15% | [4] 22% | [5] 1.5% | [6] 14%

CNCC(N)=O
inactive: [1] -0.05% | [2] 5.95% | [3] 15.3% | [4] -2.95% | [5] -2.4% | [6] 33%

CCC(C(=O)c1ccccc1)C1(C(=O)OC)NC(=S)NC(=O)C1C#N (configuration not stated)
inactive: [1] 3.25% | [2] -2.85% | [3] -2.55% | [4] -17.9% | [5] -8.05% | [6] 4%

Cc1cc2ccc(OC(=O)c3ccc(N=C(N)N)cc3)cc2oc1=O
inactive: [1] -8.95% | [2] 4.3% | [3] -29.6% | [4] -47.8% | [5] -24.6% | [6] 13.7%

COc1cc(C)c(/C=C/C(=O)N2C(=O)OC[C@@H]2c2ccccc2)c(C)c1
inactive: [1] 4.35% | [2] -8.75% | [3] 21.1% | [4] 26.9% | [5] 19.1% | [6] 18.2%

Cn1cnc2c([nH]c(=O)n2C2OC(CO)C(O)C2O)c1=N (configuration not stated)
inactive: [1] 13.5% | [2] 1.05% | [3] 2% | [4] -35.4% | [5] 3.55% | [6] 9.55%

Cc1[nH]c2ccccc2c1CC1CC(=O)OC1=O (configuration not stated)
inactive: [1] -8.35% | [2] -18.6% | [3] 12.5% | [4] 6.3% | [5] -9.15% | [6] -7.15%

CCn1c(=NC(=O)c2ccccc2O)sc2ccccc21
inactive: [1] 16.5% | [2] 4% | [3] 2.15% | [4] 17.9% | [5] -5.7% | [6] -3.05%

Cc1ccc([N+](=O)[O-])c(N)c1
inactive: [1] 40.5% | [2] 27.4% | [3] 26.1% | [4] 18.9% | [5] 4.65% | [6] 26.4%

COc1cc(C)c(O)c(C/C=C(\C)CC2=C[C@@]3(C)CCC[C@@]3(C)[C@]3(CC(O)C(C)(C)O3)O2)c1 (some centres not stated)
inactive: [1] 21.1% | [2] 6.2% | [3] -8.5% | [4] 4.75% | [5] 4.95% | [6] 10%

O=C1c2ccccc2CC1(c1ccccc1)c1ccccc1
inactive: [1] 15.1% | [2] -5% | [3] -6.6% | [4] 10.5% | [5] -9.85% | [6] -7.5%

CCOC(=O)CCC(NC(=O)c1ccc(N(C)C=O)cc1)C(=O)OCC (configuration not stated)
inactive: [1] 10.9% | [2] -6.8% | [3] -0.55% | [4] -6.8% | [5] 6.45% | [6] 12.3%

CCc1cccc(CC)c1N1C(=O)C2C(C1=O)C1(Cl)C(Cl)=C(Cl)C2(Cl)C1(Cl)Cl (configuration not stated)
active: [4] 74.2% | [6] 87.6%
inactive: [1] 37.4% | [2] 50.6% | [3] 65.4% | [5] 61%

CN=Cc1ccccc1O.CN=Cc1ccccc1O.[Cu+2]
inactive: [1] 6.55% | [2] -8.6% | [3] -10.9% | [4] -73.8% | [5] -2.5% | [6] 3.05%

COc1ccc(NC(=O)CSc2nc(C)nc3c2sc(=S)n3-c2ccccc2)cc1
inactive: [1] -16.7% | [2] -4.85% | [3] 2.95% | [4] 2.65% | [5] -3.5% | [6] 4.45%

N#CC1=C(S)N(C2OC(CO)C(O)C(O)C2O)C(c2ccccc2)=CC1c1ccco1 (configuration not stated)
inactive: [1] 36.1% | [2] 13% | [3] 4.85% | [4] -12.4% | [5] -3% | [6] 27.6%

CCOc1ccc(N=C2NC(=O)C(CC(=O)Nc3ccc(Cl)cc3Cl)S2)cc1 (configuration not stated)
inactive: [1] 15% | [2] 15.3% | [3] -7.4% | [4] -51.9% | [5] -6% | [6] 27.2%

Cc1ccccc1NC(=O)CC#N
inactive: [1] 8.15% | [2] -12.3% | [3] 1.5% | [4] 3.85% | [5] -0.7% | [6] 2.2%

Cc1nc(CCCCCCCC(=O)O)ccc1O
inactive: [1] 6.25% | [2] 7.25% | [3] -10.6% | [4] -9.35% | [5] 0.85% | [6] 7.3%

CCOC(=O)/C=C/SCCCC(=O)O
inactive: [1] 1.5% | [2] -1.5% | [3] 0.25% | [4] -22.8% | [5] -4.55% | [6] 42.2%

N#Cc1nc(Cc2ccccc2)oc1N
inactive: [1] 27.3% | [2] 9.2% | [3] -22% | [4] 18.4% | [5] -26.1% | [6] -22.6%

CNC(=O)Sc1ccc(C)c([N+](C)(C)C)c1
inactive: [1] 10.1% | [2] 5.6% | [3] 9% | [4] -9.6% | [5] 18.1% | [6] 18.5%

CCOC(=O)c1c2c(c(-c3ccccc3)n1C)C(=O)C(C)=C(C)C2=O
inactive: [1] -10.8% | [2] -2.4% | [3] -10.2% | [4] -28.9% | [5] 1.05% | [6] -6.65%

O=C(Nc1ccccc1[N+](=O)[O-])C(=O)Nc1ccccc1[N+](=O)[O-]
inactive: [1] -7.55% | [2] 5.9% | [3] -2.95% | [4] -22.5% | [5] -0.9% | [6] -0.25%

CCCCCCCC/C=C\CCCCCCCC(=O)N(CCOC(=O)CCC(=O)OCCN(C(=O)CCCCCCC/C=C\CCCCCCCC)C1CCCCC1)C1CCCCC1
inactive: [1] -5.15% | [2] -9.25% | [3] -17.4% | [4] -3.2% | [5] -4.25% | [6] 16.8%

O=C(O)CC(Cc1ccc2c(c1)OCO2)C(=O)O (configuration not stated)
inactive: [1] -5.6% | [2] -2.35% | [3] -34.2% | [4] -33.9% | [5] -54.6% | [6] 2.55%

Source: PubChem BioAssay (NCI)
